{
  "source": "PubChem BioAssay (NCATS)",
  "note": "Results filed as inconclusive are left out. Unmarked numbers belong to inactive results. The source made the active and inactive calls. Calls come from the whole dose curve. Potency is the fitted concentration of half-maximal effect.",
  "data": [
    {"target": "Cytochrome P450 1A2 (Homo sapiens) (UniProt P05177)", "sequence (P05177 whole entry, looked up)": "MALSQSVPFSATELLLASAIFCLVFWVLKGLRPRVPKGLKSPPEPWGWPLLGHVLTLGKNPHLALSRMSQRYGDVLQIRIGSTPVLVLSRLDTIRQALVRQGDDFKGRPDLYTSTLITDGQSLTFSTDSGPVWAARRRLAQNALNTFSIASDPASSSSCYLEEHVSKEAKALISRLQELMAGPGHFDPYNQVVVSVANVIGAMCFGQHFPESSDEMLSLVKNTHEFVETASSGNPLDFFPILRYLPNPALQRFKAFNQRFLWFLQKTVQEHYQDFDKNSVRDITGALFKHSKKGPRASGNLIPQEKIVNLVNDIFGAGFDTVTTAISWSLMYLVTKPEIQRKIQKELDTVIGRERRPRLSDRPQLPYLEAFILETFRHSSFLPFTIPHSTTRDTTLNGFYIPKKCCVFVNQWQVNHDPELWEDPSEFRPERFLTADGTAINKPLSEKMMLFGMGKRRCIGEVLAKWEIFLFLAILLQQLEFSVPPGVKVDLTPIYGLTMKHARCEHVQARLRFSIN", "experiment": "p450-cyp1a2 (AID 410);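 for activity change, negative = inhibition: -100% = full effect of reference inhibitor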", "details": "recombinant CYP1A2, luciferin-ME demethylation, luminescence; series mostly up to 57 µM; activity change, negative = inhibition: at the top concentration", "description": "The P450 gene superfamily is involved in metabolism and the clearance of xenobiotics. This assay used human CYP1A2 to measure the demethylation of luciferin 6' methyl ether (Luciferin-ME; Promega-Glo) to luciferin. The luciferin is then measured by luminescence after the addition of a luciferase detection regeant. Luciferin-ME concentration in the assay was equal to its Km for CYP1A2.\nNCGC Assay Protocol Summary:\nTwo uL of enzyme and substrate mix (final concentrations: 20nM CYP1A2, 100uM Luciferin-ME, 100mM KPO4) were dispensed into a white, solid bottom 1536-well microtiter plate. 23nL of compound was transferred by a pin tool. The plate was incubated at room temperature for 10 min. Two uL of an NADPH regeneration solution (Promega supplied reagent) was dispensed and the reaction was allowed to continue for 60 min at room temperature. Then the reaction was stopped by reconstituted detection reagent. After another 20 min of incubation the plate was read on the ViewLux (Perkin Elmer) at 60 sec exposure and 2x2 binning. This protocol was carried out with Promega-Glo reagents and further information can be found at http://www.promega.com/tbs/tb325/tb325.pdf. Data were normalized to the to AC100 inhibition (57 uM furafylline).", "values": [
      {"compound": "C/C=C1\\C[C@H](C)[C@](O)(CO)C(=O)OCC2=CCN3CC[C@@H](OC1=O)[C@@H]23", "activity change, negative = inhibition": "15.8%"},
      {"compound": "C=CCCN1C[C@@H]2C[C@H](C1)c1cccc(=O)n1C2", "activity change, negative = inhibition": "-2.9%"},
      {"compound": "CCCN1CCc2cccc3c2[C@@H]1Cc1ccc(O)c(O)c1-3", "Potency": "3.98 µM (active)"},
      {"compound": "COc1cc2c(cc1OC)[C@]13CCN4CC5=CCO[C@@H]6CC(=O)N2[C@@H]1[C@H]6[C@@H]5C[C@H]43", "activity change, negative = inhibition": "-6.1%"},
      {"compound": "CN1C[C@H](CO)C=C2c3cccc4[nH]cc(c34)C[C@H]21", "Potency": "1 µM (active)"},
      {"compound": "CC1=C2[C@@H]3OC(=O)[C@H](C)[C@H]3CC[C@@]2(C)C=CC1=O", "Potency": "31.6 µM (active)"},
      {"compound": "NCC[Se][Se]CCN", "Potency": "3.16 µM (active)"},
      {"compound": "C[C@H]1CCCC=CC2C[C@H](O)C[C@@H]2[C@H](O)/C=C\\C(=O)O1", "note": "(stereo not given in full)", "Potency": "15.8 µM (active)"},
      {"compound": "C[C@H](N[C@@H](C)CCc1ccccc1)[C@H](O)c1ccc(O)cc1", "Potency": "7.94 µM (active)"},
      {"compound": "C=C(C)[C@@H]1CN[C@H](C(=O)O)[C@H]1CC(=O)O", "activity change, negative = inhibition": "-10.9%"},
      {"compound": "CCCCCC[C@H]1C(=O)O[C@@H](C)[C@H](NC(=O)c2cccc(NC=O)c2O)C(=O)O[C@@H](C)[C@@H]1OC(=O)CC(C)C", "activity change, negative = inhibition": "2.9%"},
      {"compound": "C/C=C(\\C)C(=O)O[C@@H]1C(C)=C2[C@H]([C@@H]1OC(=O)CCCCCCC)[C@@](C)(OC(C)=O)C[C@@H](OC(=O)CCC)[C@@]1(O)[C@H]2OC(=O)[C@]1(C)O", "Potency": "39.8 µM (active)"},
      {"compound": "C[C@@H](CO)NC(=O)[C@H]1C=C2c3cccc4[nH]cc(c34)C[C@H]2N(C)C1", "Potency": "31.6 µM (active)"},
      {"compound": "N[C@@H]1CCc2cc(O)c(O)cc2C1", "activity change, negative = inhibition": "-3.2%"},
      {"compound": "C[C@H](N)c1cccc(Cl)c1Cl", "Potency": "1.26 µM (active)"},
      {"compound": "CCCc1cc2c(n1Cc1cccc(Cl)c1)C(C)C1CN(C(=O)c3ccccc3)C(C)(C(=O)OC)C21", "note": "(stereo not given)", "Potency": "31.6 µM (active)"},
      {"compound": "O=C1C[C@H]2OCCC=C3CN4CC[C@@]56c7ccccc7N1[C@@H]5[C@H]2[C@H]3C[C@@H]46", "activity change, negative = inhibition": "14.1%"},
      {"compound": "CCC/C=C(\\CCC)C(NP(=O)(c1ccccc1)c1ccccc1)c1ccccc1", "note": "(stereo not given)", "Potency": "15.8 µM (active)"},
      {"compound": "CC(C)(C)NC[C@H](O)c1ccccc1Cl", "activity change, negative = inhibition": "-1.4%"},
      {"compound": "CCN(CC)C(=O)N[C@H]1C[C@H]2c3cccc4[nH]cc(c34)C[C@@H]2N(C)C1", "activity change, negative = inhibition": "-12.5%"},
      {"compound": "CCCN1CCC[C@H](c2cccc(C#N)c2)C1", "activity change, negative = inhibition": "-12.2%"},
      {"compound": "C[C@]12Cc3cn4c(nc3C=C1CC[C@H]1[C@@H]2CC[C@@]2(C)[C@H]1CC[C@@]2(O)C#N)nc1ccccc14", "Potency": "15.8 µM (active)"},
      {"compound": "COC(=O)[C@@]1(Cc2ccc(F)cc2)[C@H]2c3cc(C(=O)N(C)C)[nH]c3C[C@H]2CN1C(=O)c1ccccc1", "Potency": "20 µM (active)"},
      {"compound": "CCCC[C@@H]1C[C@H]1C(NP(=O)(c1ccccc1)c1ccccc1)c1ccc(Cl)cc1", "note": "(stereo not given in full)", "activity change, negative = inhibition": "-7.3%"},
      {"compound": "CC(C)[C@]1(NC(=O)[C@H]2C=C3c4cccc5[nH]cc(c45)C[C@H]3N(C)C2)O[C@@]2(O)[C@H]3CCCN3C(=O)[C@H](Cc3ccccc3)N2C1=O", "Potency": "31.6 µM (active)"},
      {"compound": "C[C@@H]1CCC/C=C\\[C@H]2C[C@H](O)C[C@@H]2[C@H](O)/C=C\\C(=O)O1", "activity change, negative = inhibition": "-19.1%"},
      {"compound": "O=C(CCCN1CCC2(CC1)C(=O)N(CCc1ccc(N=C=S)cc1)CN2c1ccccc1)c1ccc(F)cc1", "activity change, negative = inhibition": "15.5%"},
      {"compound": "CN[C@H]1[C@H]2[C@H]3CCN2C[C@@H]1O3", "activity change, negative = inhibition": "-14.1%"},
      {"compound": "c1cc2c(cc1[C@H]1OC[C@H]3[C@@H]1CO[C@H]3c1ccc3c(c1)OCO3)OCO2", "Potency": "2 µM (active)"},
      {"compound": "CCCc1cc2c(n1Cc1ccc(C)cc1)C(C)C1CN(C(=O)c3ccccc3)C(C)(C(=O)OC)C21", "note": "(stereo not given)", "Potency": "7.94 µM (active)"},
      {"compound": "CCCCCCCCCCCCCC(=O)O[C@H]1[C@@H](C)[C@@]2(O)[C@@H](C=C(CO)C[C@]3(O)C(=O)C(C)=C[C@@H]23)C2C(C)(C)[C@]21OC(C)=O", "note": "(stereo not given in full)", "activity change, negative = inhibition": "-12.3%"},
      {"compound": "CC(C)(C)[C@@]1(O)C[C@@H]2OC(=O)C[C@@]23C(=O)O[C@H]2OC(=O)[C@@H](O)[C@]231", "activity change, negative = inhibition": "4.7%"},
      {"compound": "O=P(c1ccccc1)(c1ccccc1)N1CC2(CC2)CC(O)(c2ccccc2)C1", "note": "(stereo not given)", "activity change, negative = inhibition": "-19.7%"},
      {"compound": "COc1ccc2c(c1O)-c1c(OC)c(OC)cc3c1[C@@H](C2)N(C)CC3", "Potency": "15.8 µM (active)"},
      {"compound": "CC[C@H]1[C@@H]2C[C@@H]3[C@@H]4N(C)c5ccccc5[C@@]45C[C@@H]([C@H]2[C@@H]5O)N3[C@@H]1O", "activity change, negative = inhibition": "-7.7%"},
      {"compound": "N[C@]1(C(=O)O)CC[C@@H](C(=O)O)C1", "activity change, negative = inhibition": "-1.1%"},
      {"compound": "CC1(C)[C@@H]2CC[C@]1(C)CN(CCC[N+](C)(C)C)C2", "activity change, negative = inhibition": "-6.8% [at 2.29 µM]"},
      {"compound": "COc1ccc2[nH]c3c(c2c1)CCN=C3C", "Potency": "1.58 µM (active)"},
      {"compound": "O=c1cccc2n1C[C@H]1C[C@@H]2CN(CCO)C1", "Potency": "15.8 µM (active)"},
      {"compound": "C[C@H]1C(=O)O[C@H]2CCN3CC=C(COC(=O)[C@](C)(O)[C@@]1(C)O)[C@H]23", "activity change, negative = inhibition": "6.3%"}
    ]}
  ]
}
